Laboratory results: the supplement of paper PMC10849652
About 7,900 targets were measured; listed, in parts, are those with a hit and a random draw of the rest. About 0.6% of all pairs of compound and target were hits.

Tests used:
Experiment in all cases: log2 fold change, soluble protein after heating vs DMSO (PISA); higher = thermal stabilisation; K562 cells, 10 uM, 30 min; active = over 0.2 and 3.5 SD of the protein, either way, in both replicates (recomputed)
[1] = compound: NC(=O)c1cnc(N[C@@H]2CCCC[C@@H]2N)nc1Nc1cccc(-n2nccn2)c1
In short: (§1)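 K562 cells (2×10^6 cells/mL) were treated with 10 μM compound for 30 min, and aliquots were heated for 3 min over 48°C-58°C. Pooled aliquots were extracted in PBS with 0.5% NP-40 at 4°C, and the supernatant after 21,000xg for 90 min was measured by TMTpro 16plex LC-MS/MS with channel sums equalised. Reported thermal stability, relative to control samples and from duplicates, is a log2 fold change.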

vorinostat = compound: O=C(CCCCCCC(=O)Nc1ccccc1)NO [vorinostat]
In short: as §1

[2] = compound: NC1(c2ccc(-c3nc4ccn5c(=O)[nH]nc5c4cc3-c3ccccc3)cc2)CCC1
In short: as §1

[3] = compound: NCC(=O)Nc1ccc(-n2nc(C(F)(F)F)cc2-c2ccc3c(ccc4ccccc43)c2)cc1
In short: as §1

silmitasertib = compound: O=C(O)c1ccc2c(c1)nc(Nc1cccc(Cl)c1)c1ccncc12 [silmitasertib]
In short: as §1

[4] = compound: O=C1NC(=O)C(c2cnc3ccccn23)=C1c1cn2c3c(cc(F)cc13)CN(C(=O)N1CCCCC1)CC2
In short: as §1

citarinostat = compound: O=C(CCCCCCNC(=O)c1cnc(N(c2ccccc2)c2ccccc2Cl)nc1)NO [citarinostat]
In short: as §1

[5] = compound: c1cc(OCCN2CCCCC2)cc(-c2n[nH]c3ccc(-c4nnc[nH]4)cc23)c1
In short: as §1

entospletinib = compound: c1cn2cc(-c3ccc4cn[nH]c4c3)nc(Nc3ccc(N4CCOCC4)cc3)c2n1 [entospletinib]
In short: as §1

[6] = compound: NC(=O)Nc1cc(-c2cccc(F)c2)sc1C(=O)N[C@H]1CCCNC1
In short: as §1

entinostat = compound: Nc1ccccc1NC(=O)c1ccc(CNC(=O)OCc2cccnc2)cc1 [entinostat]
In short: as §1

Measured: log2 fold change

NA, A0A1W2PSA9
inactive: [1] 0.004 | vorinostat -0.364

MT-ND2 (UniProt P03891)
inactive: [1] 0.146 | [2] -0.128 | [3] 0.036 | vorinostat 0.036 | silmitasertib -0.01

NELFCD (UniProt Q8IXH7)
Chain of UniProt Q8IXH7 (Q8IXH7 whole entry, looked up): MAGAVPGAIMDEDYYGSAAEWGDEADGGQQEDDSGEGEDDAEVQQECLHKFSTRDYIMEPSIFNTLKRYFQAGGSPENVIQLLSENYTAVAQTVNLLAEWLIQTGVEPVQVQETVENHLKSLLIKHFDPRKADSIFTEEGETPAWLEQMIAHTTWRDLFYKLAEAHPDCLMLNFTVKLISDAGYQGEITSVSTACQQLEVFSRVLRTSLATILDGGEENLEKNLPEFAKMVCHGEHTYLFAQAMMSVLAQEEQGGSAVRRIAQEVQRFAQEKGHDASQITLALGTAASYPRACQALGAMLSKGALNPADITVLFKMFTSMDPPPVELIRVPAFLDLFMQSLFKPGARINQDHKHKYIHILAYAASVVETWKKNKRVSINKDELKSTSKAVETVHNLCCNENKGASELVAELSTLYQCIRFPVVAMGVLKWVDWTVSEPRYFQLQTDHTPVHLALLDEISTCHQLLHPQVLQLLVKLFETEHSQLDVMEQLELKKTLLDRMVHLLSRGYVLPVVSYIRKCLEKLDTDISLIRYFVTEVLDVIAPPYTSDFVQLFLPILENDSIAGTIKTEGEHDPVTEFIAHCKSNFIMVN
inactive: [1] -0.005 | [3] -0.321 | vorinostat 0.234 | [4] -0.12

NMU (UniProt P48645)
Chain of UniProt P48645 (P48645 whole entry, looked up): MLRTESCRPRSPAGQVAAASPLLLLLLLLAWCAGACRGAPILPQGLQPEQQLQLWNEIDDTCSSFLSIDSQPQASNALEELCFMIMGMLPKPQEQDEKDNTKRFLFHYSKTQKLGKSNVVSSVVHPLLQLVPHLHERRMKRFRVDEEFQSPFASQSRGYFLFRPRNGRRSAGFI
inactive: [1] -0.023 | [3] 0.132 | vorinostat 0.041 | citarinostat 0.043 | [4] 0.144 | [5] -0.08 | entospletinib 0.078

NEU3 isoform 2 (UniProt Q9UQ49)
inactive: [6] 0.112 | entinostat -0.071

NKTR (UniProt P30414)
inactive: [2] 0.074 | silmitasertib -0.023

MRM2 (UniProt Q9UI43)
inactive: [1] -0.202 | [3] -0.211

NA (UniProt J3KR12)
inactive: [2] -0.292 | silmitasertib -0.108 | [4] 0.427

OXR1 isoform 2 (UniProt Q8N573)
inactive: [1] 0.054 | [3] -0.046 | vorinostat 0.01 | citarinostat 0.013 | [4] -0.096 | [5] -0.053 | entospletinib 0.004

OSBPL3 (UniProt Q9H4L5)
Chain of UniProt Q9H4L5 (Q9H4L5 whole entry, looked up): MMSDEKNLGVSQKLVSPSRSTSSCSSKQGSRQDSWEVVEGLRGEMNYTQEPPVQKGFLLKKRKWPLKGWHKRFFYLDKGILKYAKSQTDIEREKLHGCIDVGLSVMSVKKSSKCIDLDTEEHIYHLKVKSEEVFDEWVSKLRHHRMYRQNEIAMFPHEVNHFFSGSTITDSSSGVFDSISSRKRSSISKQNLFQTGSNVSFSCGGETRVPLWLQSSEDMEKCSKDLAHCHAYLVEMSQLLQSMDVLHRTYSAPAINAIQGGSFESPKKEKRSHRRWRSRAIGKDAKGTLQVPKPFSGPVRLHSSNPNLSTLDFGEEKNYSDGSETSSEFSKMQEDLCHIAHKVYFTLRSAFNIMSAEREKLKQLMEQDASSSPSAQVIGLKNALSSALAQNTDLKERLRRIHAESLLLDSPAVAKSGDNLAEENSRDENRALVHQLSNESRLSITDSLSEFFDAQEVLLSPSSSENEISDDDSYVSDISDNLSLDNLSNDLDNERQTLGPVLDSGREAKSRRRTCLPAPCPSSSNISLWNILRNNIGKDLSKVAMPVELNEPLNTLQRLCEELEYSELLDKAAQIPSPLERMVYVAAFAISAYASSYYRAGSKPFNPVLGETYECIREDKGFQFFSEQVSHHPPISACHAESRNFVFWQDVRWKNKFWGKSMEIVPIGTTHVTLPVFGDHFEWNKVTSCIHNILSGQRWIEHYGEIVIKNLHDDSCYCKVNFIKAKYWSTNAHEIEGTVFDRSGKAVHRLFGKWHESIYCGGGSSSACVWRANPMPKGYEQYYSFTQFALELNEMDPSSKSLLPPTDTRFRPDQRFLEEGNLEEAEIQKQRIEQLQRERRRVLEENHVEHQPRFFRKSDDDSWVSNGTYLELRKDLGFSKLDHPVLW
inactive: [6] -0.079 | [1] -0.43 | [3] 0.106 | entinostat 0.077 | citarinostat -0.077 | [4] 0.307 | [5] -0.072 | entospletinib 0.171

OSBPL2 (UniProt Q9H1P3)
inactive: [2] -0.443 | silmitasertib 0.148

NA, A0A494C071
inactive: [1] -0.484 | [2] -0.407 | [3] -0.153 | vorinostat 0 | citarinostat 0.023 | silmitasertib 0.212 | [4] -0.022 | [5] -0.086 | entospletinib -0.105

OAF (UniProt Q86UD1)
Chain of UniProt Q86UD1 (Q86UD1 whole entry, looked up): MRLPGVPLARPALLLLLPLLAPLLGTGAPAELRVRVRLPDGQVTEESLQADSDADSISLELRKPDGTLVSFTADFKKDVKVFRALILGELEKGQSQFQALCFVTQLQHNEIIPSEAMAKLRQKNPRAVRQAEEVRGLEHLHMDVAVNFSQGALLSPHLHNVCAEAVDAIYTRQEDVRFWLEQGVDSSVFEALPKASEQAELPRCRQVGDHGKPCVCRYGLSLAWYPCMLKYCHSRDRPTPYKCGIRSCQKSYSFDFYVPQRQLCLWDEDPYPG
inactive: [6] -0.089 | [2] -0.188 | entinostat -0.029 | silmitasertib 0.019

NASP isoform 2 (UniProt P49321)
inactive: [2] 0.24 | silmitasertib -0.475

MMADHC (UniProt Q9H3L0)
Chain of UniProt Q9H3L0 (Q9H3L0 whole entry, looked up): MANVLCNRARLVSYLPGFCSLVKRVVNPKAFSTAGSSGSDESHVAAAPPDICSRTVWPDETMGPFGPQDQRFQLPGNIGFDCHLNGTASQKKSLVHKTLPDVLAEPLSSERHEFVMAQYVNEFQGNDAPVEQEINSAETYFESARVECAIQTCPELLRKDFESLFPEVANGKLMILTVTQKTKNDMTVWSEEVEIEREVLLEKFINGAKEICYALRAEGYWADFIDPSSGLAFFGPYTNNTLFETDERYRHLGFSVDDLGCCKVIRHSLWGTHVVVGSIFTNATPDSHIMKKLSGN
inactive: [1] 0.035 | [2] 0.014 | [3] 0.057 | vorinostat 0.157 | citarinostat 0.141 | silmitasertib 0.031 | [5] 0.031 | entospletinib 0.158

NCOA5 (UniProt Q9HCD5)
inactive: [6] -0.101 | entinostat -0.011 | vorinostat 0.023

MORC2 (UniProt Q9Y6X9)
Chain of UniProt Q9Y6X9 (Q9Y6X9 whole entry, looked up): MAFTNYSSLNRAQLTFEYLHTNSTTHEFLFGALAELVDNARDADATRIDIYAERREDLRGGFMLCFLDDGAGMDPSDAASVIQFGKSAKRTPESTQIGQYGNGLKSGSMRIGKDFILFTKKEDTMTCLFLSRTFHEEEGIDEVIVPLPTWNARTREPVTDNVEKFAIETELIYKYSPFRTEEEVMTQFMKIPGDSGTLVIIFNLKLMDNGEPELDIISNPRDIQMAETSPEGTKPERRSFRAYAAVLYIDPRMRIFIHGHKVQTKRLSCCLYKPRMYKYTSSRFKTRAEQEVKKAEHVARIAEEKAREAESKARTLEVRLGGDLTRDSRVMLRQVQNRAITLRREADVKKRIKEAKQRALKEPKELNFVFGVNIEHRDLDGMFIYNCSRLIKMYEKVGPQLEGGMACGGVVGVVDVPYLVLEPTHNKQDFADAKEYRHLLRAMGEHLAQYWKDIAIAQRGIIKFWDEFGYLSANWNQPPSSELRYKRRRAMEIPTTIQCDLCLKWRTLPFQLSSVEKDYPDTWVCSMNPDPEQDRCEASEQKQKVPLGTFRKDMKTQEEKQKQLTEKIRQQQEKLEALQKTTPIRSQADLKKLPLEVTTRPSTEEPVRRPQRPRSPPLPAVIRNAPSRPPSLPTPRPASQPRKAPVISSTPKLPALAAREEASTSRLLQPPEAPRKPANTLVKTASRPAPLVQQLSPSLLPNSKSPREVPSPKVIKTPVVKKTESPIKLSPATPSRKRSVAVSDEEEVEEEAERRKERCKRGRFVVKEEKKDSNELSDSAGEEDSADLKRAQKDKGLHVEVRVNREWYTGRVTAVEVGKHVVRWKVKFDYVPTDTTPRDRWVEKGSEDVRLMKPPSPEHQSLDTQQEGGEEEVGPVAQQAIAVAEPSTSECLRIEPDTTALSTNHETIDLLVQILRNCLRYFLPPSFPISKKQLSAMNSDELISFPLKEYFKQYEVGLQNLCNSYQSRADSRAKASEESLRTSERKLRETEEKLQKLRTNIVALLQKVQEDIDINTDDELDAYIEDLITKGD
inactive: [1] -0.193 | [2] -0.118 | silmitasertib -0.066 | [4] -0.151

NKAP (UniProt Q8N5F7)
Chain of UniProt Q8N5F7 (Q8N5F7 whole entry, looked up): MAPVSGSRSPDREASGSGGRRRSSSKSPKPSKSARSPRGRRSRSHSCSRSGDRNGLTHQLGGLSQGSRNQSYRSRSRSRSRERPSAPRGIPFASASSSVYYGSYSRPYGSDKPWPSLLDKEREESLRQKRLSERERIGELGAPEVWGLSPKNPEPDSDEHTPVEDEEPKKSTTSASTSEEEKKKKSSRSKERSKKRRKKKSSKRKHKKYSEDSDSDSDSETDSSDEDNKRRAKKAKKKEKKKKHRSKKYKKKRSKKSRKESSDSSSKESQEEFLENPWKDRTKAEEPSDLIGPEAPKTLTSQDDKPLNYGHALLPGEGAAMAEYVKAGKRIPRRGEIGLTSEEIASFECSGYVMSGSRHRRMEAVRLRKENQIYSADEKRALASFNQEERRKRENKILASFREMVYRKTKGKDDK
inactive: [1] -0.043 | [2] 0.027 | [3] -0.028 | vorinostat 0.019 | citarinostat 0.099 | silmitasertib -0.132 | [4] 0.111 | [5] -0.144 | entospletinib -0.144

ORC3 (UniProt Q9UBD5)
Chain of UniProt Q9UBD5 (Q9UBD5 whole entry, looked up): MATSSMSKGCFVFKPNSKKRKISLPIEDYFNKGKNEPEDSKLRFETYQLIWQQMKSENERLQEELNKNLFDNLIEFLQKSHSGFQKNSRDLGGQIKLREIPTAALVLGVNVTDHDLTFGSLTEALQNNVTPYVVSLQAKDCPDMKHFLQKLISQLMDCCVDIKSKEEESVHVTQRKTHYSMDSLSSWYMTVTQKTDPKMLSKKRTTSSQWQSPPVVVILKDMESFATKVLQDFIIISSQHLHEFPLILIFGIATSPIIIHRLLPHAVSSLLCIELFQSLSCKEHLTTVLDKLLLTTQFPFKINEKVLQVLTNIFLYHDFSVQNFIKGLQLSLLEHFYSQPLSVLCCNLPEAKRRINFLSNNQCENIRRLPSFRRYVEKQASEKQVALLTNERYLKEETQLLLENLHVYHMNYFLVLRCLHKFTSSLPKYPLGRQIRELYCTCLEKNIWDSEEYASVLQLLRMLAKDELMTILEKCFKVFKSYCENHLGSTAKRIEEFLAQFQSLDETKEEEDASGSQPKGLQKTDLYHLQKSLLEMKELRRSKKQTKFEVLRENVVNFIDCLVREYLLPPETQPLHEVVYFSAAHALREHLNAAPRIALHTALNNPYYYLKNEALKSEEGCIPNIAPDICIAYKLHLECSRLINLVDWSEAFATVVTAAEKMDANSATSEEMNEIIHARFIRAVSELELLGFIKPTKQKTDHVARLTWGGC
inactive: [1] 0.067 | citarinostat 0.032 | [5] -0.195 | entospletinib -0.144

MYO19 (UniProt Q96H55)
inactive: [1] -0.112 | [3] 0.051 | vorinostat 0.029 | [4] 0.232

PACRGL (UniProt Q8N7B6)
inactive: [6] 0.055 | entinostat -0.116

OGFOD2 (UniProt Q6N063)
Chain of UniProt Q6N063 (Q6N063 whole entry, looked up): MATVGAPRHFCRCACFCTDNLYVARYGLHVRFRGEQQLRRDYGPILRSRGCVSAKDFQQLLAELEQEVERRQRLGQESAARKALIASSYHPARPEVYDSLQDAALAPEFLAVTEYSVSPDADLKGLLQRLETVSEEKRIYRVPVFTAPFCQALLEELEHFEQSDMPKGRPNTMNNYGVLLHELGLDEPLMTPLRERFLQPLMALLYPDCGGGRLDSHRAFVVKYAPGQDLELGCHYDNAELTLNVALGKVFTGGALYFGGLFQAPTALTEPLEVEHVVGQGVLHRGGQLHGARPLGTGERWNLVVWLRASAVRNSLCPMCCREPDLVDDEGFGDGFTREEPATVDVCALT
inactive: [1] 0.005 | [2] -0.151 | [3] -0.012 | vorinostat -0.313 | citarinostat 0.036 | silmitasertib 0.097 | [4] -0.073 | [5] -0.012 | entospletinib -0.003

P4HA2 (UniProt O15460)
inactive: [6] -0.034 | [2] -0.129 | [3] 0.063 | entinostat -0.104 | vorinostat -0.047 | citarinostat -0.019 | silmitasertib 0.025 | [4] 0.201 | [5] -0.021 | entospletinib 0.021

MOB2 isoform 3 (UniProt Q70IA6)
Chain of UniProt Q70IA6 (Q70IA6 whole entry, looked up): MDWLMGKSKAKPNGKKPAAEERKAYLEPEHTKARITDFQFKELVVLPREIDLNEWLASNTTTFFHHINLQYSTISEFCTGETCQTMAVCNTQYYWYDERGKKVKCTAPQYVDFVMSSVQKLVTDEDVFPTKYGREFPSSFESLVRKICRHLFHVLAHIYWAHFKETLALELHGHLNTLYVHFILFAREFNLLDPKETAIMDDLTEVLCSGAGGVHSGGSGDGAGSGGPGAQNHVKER
inactive: [2] -0.251 | vorinostat 0.044 | silmitasertib 0.062 | [4] -0.368
